Measured values taken from PubChem BioAssay (NCI).
About 79,000 compounds went through this panel and 15% of them were active in at least one assay; those are over-represented in the sample as a whole. Active and inactive are the calls of the source. Cut-off read from the data, not from the text of the source: active = growth inhibition above about 70%; inactive = the rest.

Key:
[1] = NCI Yeast Anticancer Drug Screen. Data for the rad50 strain (AID 155);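 note: 0% = growth of vehicle-only cultures of the same strain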; conditions: S. cerevisiae rad50 strain growth inhibition, active compounds read high
How it was run: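 Inhibition values express reduced yeast growth in compound-treated cultures relative to vehicle-treated controls.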

[2] = NCI Yeast Anticancer Drug Screen. Data for the mec2-1 strain (AID 157); conditions: S. cerevisiae mec2-1 strain, active compounds read high
How it was run: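 Compounds were applied to mec2-1 yeast cells. Their growth was then compared with that of vehicle-treated cultures to give growth inhibition.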

[3] = NCI Yeast Anticancer Drug Screen. Data for the sgs1 mgt1 strain (AID 161);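 note: 0% = growth of cultures given vehicle only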; conditions: S. cerevisiae sgs1 mgt1 strain, active compounds read high
How it was run: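 Yeast cells carrying a defined DNA-repair defect were exposed to test compounds. Growth inhibition was measured relative to vehicle-treated controls.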

[4] = NCI Yeast Anticancer Drug Screen. Data for the cln2 rad14 strain (AID 165);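 note: 0% = growth equal to vehicle treated cultures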; conditions: S. cerevisiae cln2 rad14 strain, active compounds read high
How it was run: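 Strain: cln2 rad14 yeast, altered in cell cycle control and DNA damage repair. Read-out: growth inhibition vs vehicle.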

[5] = NCI Yeast Anticancer Drug Screen. Data for the bub3 strain (AID 167); conditions: S. cerevisiae bub3 mutant strain, active compounds read high
How it was run: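 Steps: expose the mutant yeast strain to compound; grow alongside vehicle-treated cultures; measure growth; express inhibition against the vehicle cultures.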

[6] = NCI Yeast Anticancer Drug Screen. Data for the mlh1 rad18 strain (AID 175); conditions: S. cerevisiae mlh1 rad18 strain growth inhibition, active compounds read high
How it was run: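 A repair-deficient yeast strain is exposed to test compound, and growth is scored relative to vehicle-treated controls.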

[7] = at 5.0 µM (retest, dose inferred, filed as 0.5)
[8] = at 50.0 µM (retest, dose inferred, filed as 5.0)

Measured: growth inhibition

Nn1c(-c2ccccc2)nn(C(=O)c2ccccc2)c1=O
active: [6]; at 50.0 µM 87.7%
inactive: [1]; [7] 0% | [1]; [8] 39% | [1]; at 50.0 µM 39.5% | [2]; [7] -2% | [2]; [8] 45% | [2]; at 50.0 µM 39.7% | [3]; [7] 15% | [3]; [8] 50% | [3]; at 50.0 µM 60% | [4]; [7] -1% | [4]; [8] 8% | [4]; at 50.0 µM 30.4% | [5]; [7] -3% | [5]; [8] 62% | [5]; at 50.0 µM 14.7% | [6]; [7] 1% | [6]; [8] 58%

O=C(O)CCCc1ccc2c(c1)CC1(C2)Cc2ccc(CCCC(=O)O)cc2C1
inactive: [1]; [7] 28% | [1]; [8] 44% | [1]; at 50.0 µM -38% | [2]; [7] 21% | [2]; [8] 33% | [2]; at 50.0 µM 2.15% | [3]; [7] 27% | [3]; [8] 38% | [3]; at 50.0 µM -28.3% | [4]; [7] 22% | [4]; [8] 27% | [4]; at 50.0 µM 8.65% | [5]; [7] 20% | [5]; [8] 29% | [5]; at 50.0 µM 9.45% | [6]; [7] 28% | [6]; [8] 45% | [6]; at 50.0 µM -5.8%

Cn1c(=S)sc2nc3ccccc3n2c1=S
active: [1]; [8] 96% | [1]; at 50.0 µM 82.3% | [2]; [8] 97% | [2]; at 50.0 µM 97% | [3]; [8] 98% | [3]; at 50.0 µM 92.2% | [4]; [8] 98% | [4]; at 50.0 µM 90% | [5]; [8] 98% | [5]; at 50.0 µM 87.4% | [6]; [8] 97% | [6]; at 50.0 µM 97.9%
inactive: [1]; [7] 49% | [2]; [7] 12% | [3]; [7] 37% | [4]; [7] 18% | [5]; [7] 14% | [6]; [7] 54%

O=C(O)C1OC(Oc2ccc3oc4ccccc4c(=O)c3c2)C(O)C(O)C1O (centres undefined)
active: [1]; [8] 91%
inactive: [1]; [7] -23% | [1]; at 50.0 µM 48.8% | [2]; [7] 3% | [2]; [8] 33% | [2]; at 50.0 µM 40.2% | [3]; [7] -1% | [3]; [8] 48% | [3]; at 50.0 µM 30.8% | [4]; [7] 4% | [4]; [8] 15% | [4]; at 50.0 µM 56.5% | [5]; [7] 10% | [5]; [8] 64% | [5]; at 50.0 µM 47.1% | [6]; [7] 7% | [6]; [8] 39% | [6]; at 50.0 µM 57.9%

CCCCCCCCCCC(O)CN1CCN(c2cccc(Cl)c2)CC1 (centres undefined)
active: [1]; [7] 95% | [1]; [8] 98% | [1]; at 50.0 µM 98.9% | [2]; [7] 99% | [2]; [8] 99% | [2]; at 50.0 µM 98.7% | [3]; [7] 99% | [3]; [8] 99% | [3]; at 50.0 µM 99.2% | [4]; [7] 97% | [4]; [8] 98% | [4]; at 50.0 µM 97.2% | [5]; [7] 96% | [5]; [8] 99% | [5]; at 50.0 µM 90.3% | [6]; [7] 99% | [6]; [8] 99% | [6]; at 50.0 µM 99.2%

CCC(C)(C)c1cc(Br)c(NS(=O)(=O)c2ccc(NC(C)=O)cc2)c(Br)c1
active: [1]; [8] 80% | [4]; [8] 78%
inactive: [1]; [7] 5% | [1]; at 50.0 µM -6.75% | [2]; [7] 13% | [2]; [8] 65% | [2]; at 50.0 µM 8.05% | [3]; [7] -9% | [3]; [8] 35% | [3]; at 50.0 µM -0.45% | [4]; [7] 9% | [4]; at 50.0 µM 6.85% | [5]; [7] -3% | [5]; [8] 62% | [5]; at 50.0 µM 6.5% | [6]; [7] 8% | [6]; [8] 42% | [6]; at 50.0 µM 20.5%

Cc1ccc(NC2=CC(=O)C(NO)c3ccccc32)cc1 (centres undefined)
inactive: [1]; [7] 14% | [1]; [8] 66% | [1]; at 50.0 µM 38.6% | [2]; [7] 19% | [2]; [8] 66% | [2]; at 50.0 µM 20.6% | [3]; [7] 16% | [3]; [8] 68% | [3]; at 50.0 µM 35.6% | [4]; [7] 10% | [4]; [8] 40% | [4]; at 50.0 µM 44.5% | [5]; [7] 21% | [5]; at 50.0 µM 21.9% | [6]; [7] 13% | [6]; at 50.0 µM 60.5%
active: [5]; [8] 83% | [6]; [8] 79%

O=C(O)C(=O)Cc1ccccc1[N+](=O)[O-]
active: [1]; at 50.0 µM 75.4%
inactive: [1]; [7] -3% | [1]; [8] 36% | [2]; [7] 1% | [2]; [8] 1% | [2]; at 50.0 µM 4.9% | [3]; [7] -3% | [3]; [8] 28% | [3]; at 50.0 µM 68.3% | [4]; [7] 1% | [4]; [8] 3% | [4]; at 50.0 µM -18.6% | [5]; [7] -10% | [5]; [8] 10% | [5]; at 50.0 µM 20.5% | [6]; [7] -2% | [6]; [8] 24% | [6]; at 50.0 µM 68.2%
